Several values for one entry are separate records, joined by “and”; a condition that tells them apart may be missing. Equal values may be shown once. The panel holds about 83,000 compounds, 20% with a hit somewhere; the sample as a whole holds those more often.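 Single-dose data. Exposure time 48 hours. Values below 10 considered active.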 Activity calls are given as the source filed them.

Assay in all cases: NCI-60 one-dose screen, 48 h (100 = growth as untreated, 0 = no growth, -100 = all killed)
What all share (conditions): 10 µM unless noted

For assay [1], the system named is RPMI-8226 leukemia.
The subject of assay [2] is OVCAR-8 ovarian.
Assay [3] concerns OVCAR-5 ovarian.
Assay [4] deals with OVCAR-4 ovarian.
Assay [5] deals with SK-OV-3 ovarian.
In assay [6] the test system is OVCAR-3 ovarian.
The test system of assay [7] is HS 578T breast.
Assay [8] has as its system NCI/ADR-RES ovarian.
The subject of assay [9] is T-47D breast.
In assay [10] the test system is BT-549 breast.
Assay [11] concerns MDA-MB-435 melanoma.
Assay [12] has as its system SW-620 colon.
Assay [13] deals with MCF7 breast.
Assay [14] relates to HCT-116 colon.
In assay [15] the test system is HCC-2998 colon.
Assay [16] deals with KM12 colon.
For assay [17], the system named is SR leukemia.
Assay [18] deals with IGROV1 ovarian.

On to `NCCSC(C[N+](=O)[O-])c1ccccc1Cl` (stereo not given), for which the growth is -22.6% (active) in assay [1]; 61% (inactive) in [2]; 99.5% (inactive) in [3]; 102% (inactive) in [4]; 112% (inactive) in assay [5]; -75.7% (active) in [6]. The growth in assay [7] is -1.76% (active); in assay [8], 106% (inactive); in [9], 87.5% (inactive); in assay [10], 81.1% (inactive); in [11] it was -24.7% (active); in assay [12], -51.3% (active). Further, the growth was -19.1% (active) in [13], -83.9% (active) in [14], -77.8% (active) in assay [15] and -55.6% (active) in [16].
For the molecule `CNc1cc(-c2cccc(OC(F)(F)F)c2)nc2ccc(N3CCCC3)cc12`, the growth in assay [17] was -33.9% (active) and -44.7% (active) and -14.6% (active); in assay [2], 34.7% (inactive) and -26.3% (active) and -2.97% (active); in [4], 53.1% (inactive) and -27.1% (active) and 22% (inactive); in [5], 93.5% (inactive) and 55.3% (inactive) and 92.4% (inactive); in assay [18], 35.5% (inactive) and -14.9% (active) and 53.2% (inactive); in assay [6], 85.7% (inactive) and -90.8% (active) and 84.8% (inactive). Besides, the growth was 88.4% (inactive) and 47.5% (inactive) and 75.7% (inactive) in [7]; 59% (inactive) and 20.9% (inactive) and 21.3% (inactive) in assay [8]; -40.3% (active) and -55% (active) and -40.4% (active) in assay [9]; 35.8% (inactive) and -86.4% (active) and -70.6% (active) in assay [11]; 5.95% (active) and -18.2% (active) and 0.371% (active) in assay [12]; 3.84% (active) and -19.7% (active) and 0.755% (active) in assay [13]. In addition, the growth in assay [14] was -76% (active) and -90.3% (active) and -76.6% (active); in assay [15] it was 25.9% (inactive) and -53.7% (active) and -32.7% (active); in [16], 12.5% (inactive) and -3.68% (active) and 1.48% (active).
Regarding `ClC/C=C/CSc1ncnc2nc[nH]c12`, the growth in [17] is 74.4% (inactive); in assay [2], 106% (inactive); in assay [3], 112% (inactive) and 104% (inactive); in assay [5] it was 95% (inactive) and 107% (inactive); in assay [18], 113% (inactive) and 101% (inactive); in [6] it was 119% (inactive) and 114% (inactive). The growth is 105% (inactive) and 119% (inactive) in assay [7]; 106% (inactive) and 108% (inactive) in assay [8]; 98% (inactive) and 99.5% (inactive) in [9]; 102% (inactive) and 158% (inactive) in assay [10]; 108% (inactive) and 103% (inactive) in assay [11]; 98.8% (inactive) and 110% (inactive) in assay [12]. The growth in [13] was 99.8% (inactive) and 93.7% (inactive); in assay [14] it was 105% (inactive); in assay [15] it was 106% (inactive) and 108% (inactive); in assay [16], 113% (inactive) and 105% (inactive).
Regarding `C[N+](C)(C)CN1C(=O)c2ccccc2C1=O`, the growth is 83.8% (inactive) in assay [17]; 97.4% (inactive) in assay [2]; 105% (inactive) in [3]; 101% (inactive) in assay [4]; 98.1% (inactive) in assay [5]; 109% (inactive) in assay [6]. Besides, the growth is 103% (inactive) in [7]; 112% (inactive) in assay [8]; 96.5% (inactive) in [9]; 98.6% (inactive) in assay [10]; 97.6% (inactive) in [11]; 107% (inactive) in [12]. The growth in [13] is 92.7% (inactive); in assay [14], 104% (inactive); in [15], 108% (inactive); in assay [16], 111% (inactive).
Turning to `CC1=C(/C=C/C(C)=C/C=C/C(C)=C/C(=O)Nc2ccc(O)cc2)C(C)(C)CCC1`, the growth was -4.85% (active) in [17]; 65.9% (inactive) in [2]; 89.9% (inactive) in assay [3]; 69.3% (inactive) in [5]; -0.235% (active) in assay [18]; 27.8% (inactive) in assay [6]. The growth was 63.3% (inactive) in assay [7]; 39.1% (inactive) in assay [8]; 5.78% (active) in assay [9]; 21.9% (inactive) in [10]; 31.7% (inactive) in assay [11]; 67.2% (inactive) in [12]. Moreover, the growth is 8.82% (active) in assay [13], 55.3% (inactive) in [14], 51% (inactive) in assay [15] and 34.2% (inactive) in assay [16].
For the molecule `CCN(CC)CCCC(C)N(Cc1ccccc1)CC(O)c1ccc(Cl)cc1` (stereo not given), the growth in [1] is 99.9% (inactive) and 96.7% (inactive); in [2] it was 105% (inactive) and 102% (inactive); in assay [3], 91.2% (inactive); in [4] it was 116% (inactive) and 112% (inactive); in assay [5] it was 94.4% (inactive) and 102% (inactive); in assay [18] it was 113% (inactive) and 101% (inactive). The growth was 109% (inactive) and 100% (inactive) in assay [6]; 108% (inactive) and 98.3% (inactive) in assay [8]; 94.5% (inactive) and 91.3% (inactive) in assay [9]; 110% (inactive) and 102% (inactive) in [10]; 116% (inactive) and 107% (inactive) in [11]; 98.8% (inactive) and 113% (inactive) in assay [12]. The growth in [13] is 105% (inactive) and 99.3% (inactive); in assay [14], 102% (inactive) and 100% (inactive); in [15], 101% (inactive); in assay [16], 103% (inactive) and 101% (inactive).
